Out of some 39,000 compounds screened, about 3,300 (8.5%) were called active. Only a selection was taken, and actives are over-represented in it overall.

This assay deals with HepG2. Description: cytotoxicity call (relative viability < 0.9). As to conditions: 10 µM.
Turning to `C[C@H]1CN([C@@H](C)CO)S(=O)(=O)c2ccc(-c3cncnc3)cc2O[C@H]1CN(C)C(=O)c1cccc(F)c1`, the cytotoxicity call was “inactive”. To `O=C1CO[C@H]2CN(S(=O)(=O)c3ccccc3)C[C@@H]2N1` belongs “inactive”; to `CC(C)CC#Cc1ccc2c(c1)O[C@H](CN(C)C(=O)Cc1ccncc1)[C@H](C)CN([C@H](C)CO)S2(=O)=O`, “inactive”; to `Cc1ccc(S(=O)(=O)Nc2ccc3c(c2)CC(=O)N([C@H](C)CO)C[C@H](C)[C@@H](CN(C)Cc2ccc(C(F)(F)F)cc2)O3)cc1`, “inactive”. With `COc1cccc(NC(=O)N2C[C@@H](O)COC[C@H]3O[C@@H](CC(=O)NCc4ccccc4F)CC[C@@H]32)c1`, the cytotoxicity call was “inactive”. The same measure for `COc1ccc(S(=O)(=O)N2C[C@@H](O)COC[C@@H]3O[C@H](CC(=O)NCCCN(C)C)CC[C@H]32)cc1`: “inactive”. The same measure for `C[C@H](O)C#Cc1ccc2c(c1)O[C@@H](CN(C)C(=O)c1ccccc1)[C@@H](C)CN([C@H](C)CO)S2(=O)=O`: “inactive”; for `CC(C)(C)c1nc(-c2cccc(NS(=O)(=O)c3c(F)cccc3F)c2F)c(-c2ccnc(N)n2)s1`: “inactive”; for `C[C@H](CO)N1C[C@H](C)[C@@H](CN(C)Cc2ccncc2)Oc2c(NC(=O)c3ccncc3)cccc2C1=O`: “inactive”.

As for `C[C@@H]1CCCCO[C@@H](CN(C)S(=O)(=O)c2ccc(Cl)cc2)[C@@H](C)CN([C@@H](C)CO)C(=O)c2cc(NC(=O)CCC(F)(F)F)ccc2O1`, the cytotoxicity call was “inactive”. The same measure for `O=C(C[C@@H]1CC[C@H]2[C@@H](COC[C@H](O)CN2CC2CCOCC2)O1)N1CCOCC1`: “inactive”; for `C[C@@H]1CN([C@H](C)CO)C(=O)Cc2cc(NC(=O)Cn3cnnn3)ccc2O[C@@H]1CN(C)C(=O)Nc1ccc(F)cc1`: “inactive”. `COc1cccc(NC(=O)N[C@@H]2C=C[C@H](CC(=O)N3CCN(C)CC3)O[C@H]2CO)c1`: the cytotoxicity call was “inactive”. To `O=C1c2ccc3c4c(ccc(c24)C(=O)N1CCCCO)C(=O)N(CCCCO)C3=O` belongs “active”. As for `C[C@@H]1CN([C@H](C)CO)C(=O)Cc2cc(NC(=O)Nc3cccc4ccccc34)ccc2O[C@H]1CN(C)Cc1ccc(C(=O)Nc2ccccc2N)cc1`, the cytotoxicity call was “inactive”.

As to `C[C@@H]1CN([C@H](C)CO)C(=O)c2cc(NC(=O)Nc3cccc4ccccc34)ccc2O[C@@H]1CN(C)Cc1ccc(Cl)c(Cl)c1`, the cytotoxicity call is “inactive”.

On to `C[C@@H]1CN([C@H](C)CO)C(=O)c2cc(NC(=O)Nc3ccccc3)ccc2O[C@@H]1CN(C)Cc1ccc(-c2ccccc2)cc1`, for which the cytotoxicity call was “active”. With `Cc1noc(C)c1S(=O)(=O)N(C)C[C@@H]1OCCCC[C@@H](C)Oc2ccc(NC(=O)Nc3ccc(F)cc3)cc2C(=O)N([C@H](C)CO)C[C@@H]1C`, the cytotoxicity call was “inactive”. To `C=CCNC(=O)[C@H]1[C@@H]2C(=O)O[C@@H](c3ccccc3)[C@@H](c3ccccc3)N2[C@@H](c2ccc(O)cc2)[C@]12C(=O)N(C(=O)OCCOC)c1ccc(C#CC3(O)CCCCCC3)cc12` belongs “inactive”; to `C[C@@H]1CN([C@@H](C)CO)C(=O)c2cc(NS(=O)(=O)c3ccc(Cl)cc3)ccc2O[C@@H](C)CCCCO[C@@H]1CN(C)C(=O)Nc1ccc(F)cc1`, “inactive”. Consider `Cc1noc(C)c1S(=O)(=O)N(C)C[C@H]1Oc2ccc(NC(=O)C3CCCCC3)cc2CC(=O)N([C@H](C)CO)C[C@H]1C`, for which the cytotoxicity call was “inactive”. To `C[C@@H]1CCCCO[C@@H](CN(C)S(=O)(=O)c2ccc(Cl)cc2)[C@@H](C)CN([C@H](C)CO)C(=O)c2cc(NC(=O)Cc3ccccc3)ccc2O1` belongs “inactive”.

Turning to `C[N+](C)(C)CCCC[C@@H]1NC(=O)[C@H]2C[C@@H](C(=O)NCCCCCCN)[C@@H](c3ccc(O)cc3)N2C1=O`, the cytotoxicity call was “inactive”. Regarding `C[C@@H]1CCCCO[C@@H](CN(C)Cc2ccc(Cl)c(Cl)c2)[C@H](C)CN([C@@H](C)CO)C(=O)c2cc(NC(=O)Nc3ccccc3)ccc2O1`, the cytotoxicity call was “inactive”. For `CC(CN1c2ccccc2Sc2ccccc21)N(C)C.Cl` (centres undefined), the cytotoxicity call is “active”. The same measure for `CC(C)NC(=O)N(C)C[C@@H]1Oc2ccc(NC(=O)C3CCCCC3)cc2CC(=O)N([C@@H](C)CO)C[C@@H]1C`: “inactive”.

Take `COc1ccc(S(=O)(=O)Nc2ccc3c(c2)C(=O)N([C@@H](C)CO)C[C@H](C)[C@@H](CN(C)Cc2ccc(Cl)c(Cl)c2)OCCCC[C@H](C)O3)cc1`: the cytotoxicity call is “active”. The same measure for `Cc1ccc(S(=O)(=O)N(C)C[C@@H]2OCCCC[C@@H](C)Oc3ccc(NS(=O)(=O)c4ccc(F)cc4)cc3C(=O)N([C@H](C)CO)C[C@H]2C)cc1`: “active”; for `C[C@@H]1CN([C@@H](C)CO)C(=O)c2cccc(NS(=O)(=O)c3ccc(Cl)cc3)c2O[C@H]1CN(C)Cc1ccc(-c2ccccc2)cc1`: “inactive”; for `N[C@@H](CCO)c1cccc(Cl)c1`: “inactive”.

Turning to `C[C@@H]1CN([C@H](C)CO)C(=O)c2cc(NS(=O)(=O)c3ccc(F)cc3)ccc2O[C@@H](C)CCCCO[C@H]1CN(C)Cc1ccc(C(F)(F)F)cc1`, the cytotoxicity call is “inactive”.

Consider `Cc1cc(C(=O)c2cc3cc(Cl)ccc3o2)ccc1Cl`, for which the cytotoxicity call is “inactive”. To `C[C@@H]1CN([C@H](C)CO)C(=O)c2cccc(NC(=O)c3ccc(-c4nccs4)cc3)c2O[C@H]1CN(C)C(=O)Nc1ccc2c(c1)OCO2` belongs “inactive”; to `C[C@H](CO)N1C[C@H](C)[C@@H](CN(C)Cc2ccc3c(c2)OCCN3C)OCc2ccccc2-c2c(n(C)c3ccccc23)C1=O`, “inactive”. In the case of `C[C@H](CO)N1C[C@H](C)[C@@H](CN(C)C(=O)Nc2cccc3ccccc23)OCCCC[C@H](C)Oc2ccc(NC(=O)Nc3cccc4ccccc34)cc2C1=O`, the cytotoxicity call was “inactive”. For the molecule `O=C(C[C@@H]1C=C[C@@H](NC(=O)Nc2ccc3c(c2)OCO3)[C@@H](CO)O1)NCCCN1CCOCC1`, the cytotoxicity call was “inactive”. Take `Cc1cc(C(=O)Nc2cccc3c2O[C@@H](CN(C)Cc2ccc4c(c2)OCO4)[C@@H](C)CN([C@@H](C)CO)C3=O)n(C)n1`: the cytotoxicity call is “inactive”. The same measure for `COc1cccc(S(=O)(=O)N(C)C[C@@H]2Oc3ncc(-c4cccc(C(=O)N(C)C)c4)cc3C(=O)N([C@@H](C)CO)C[C@H]2C)c1`: “inactive”.

With `CC(=O)OC1CC2C(C)(C)C(O)CCC2(C)C2CCC3(C)C(c4ccoc4)OC(=O)C4OC43C12C` (centres undefined), the cytotoxicity call was “inactive”.

Regarding `Cc1ccc(S(=O)(=O)N(C)C[C@@H]2Oc3cc(Br)ccc3S(=O)(=O)N([C@H](C)CO)C[C@@H]2C)cc1`, the cytotoxicity call was “inactive”. Consider `CCCCCCCCc1ccc(-c2ccc(C(=O)O)cc2)cc1`, for which the cytotoxicity call is “inactive”. The same measure for `CC(C)Cc1ccc([C@@H](C)c2nc(-c3cccs3)no2)cc1`: “inactive”; for `C[C@@H]1CN([C@H](C)CO)C(=O)Cc2cc(NC(=O)CCC(F)(F)F)ccc2O[C@H]1CN(C)Cc1ccc(C(F)(F)F)cc1`: “active”. On to `Cc1ccc(NC(=O)n2c3ccccc3c3ccccc32)cc1`, for which the cytotoxicity call is “active”.
